This is a sample that favours compounds with a hit; in the whole collection about 5.1% have one here.
TMEM16A inh: TMEM16A chloride channel inhibitors, primary screen, cell-based, HTS | 1.2% of 310,000 active | normalized B-score (activity score, 25-100; higher = stronger inhibition) at 10 µM | HEK293 TMEM16A/YFP iodide influx fluorescence, ionomycin | Anoctamin-1 (Mus musculus), Q8BHY3;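 active = ratio plate-corrected score three or more library SD toward inhibition, starting fluorescence score within five deviations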;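 also: score derived from kinetic fluorescence span divided by baseline fluorescence per well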
Target sequence (Q8BHY3 whole entry, looked up): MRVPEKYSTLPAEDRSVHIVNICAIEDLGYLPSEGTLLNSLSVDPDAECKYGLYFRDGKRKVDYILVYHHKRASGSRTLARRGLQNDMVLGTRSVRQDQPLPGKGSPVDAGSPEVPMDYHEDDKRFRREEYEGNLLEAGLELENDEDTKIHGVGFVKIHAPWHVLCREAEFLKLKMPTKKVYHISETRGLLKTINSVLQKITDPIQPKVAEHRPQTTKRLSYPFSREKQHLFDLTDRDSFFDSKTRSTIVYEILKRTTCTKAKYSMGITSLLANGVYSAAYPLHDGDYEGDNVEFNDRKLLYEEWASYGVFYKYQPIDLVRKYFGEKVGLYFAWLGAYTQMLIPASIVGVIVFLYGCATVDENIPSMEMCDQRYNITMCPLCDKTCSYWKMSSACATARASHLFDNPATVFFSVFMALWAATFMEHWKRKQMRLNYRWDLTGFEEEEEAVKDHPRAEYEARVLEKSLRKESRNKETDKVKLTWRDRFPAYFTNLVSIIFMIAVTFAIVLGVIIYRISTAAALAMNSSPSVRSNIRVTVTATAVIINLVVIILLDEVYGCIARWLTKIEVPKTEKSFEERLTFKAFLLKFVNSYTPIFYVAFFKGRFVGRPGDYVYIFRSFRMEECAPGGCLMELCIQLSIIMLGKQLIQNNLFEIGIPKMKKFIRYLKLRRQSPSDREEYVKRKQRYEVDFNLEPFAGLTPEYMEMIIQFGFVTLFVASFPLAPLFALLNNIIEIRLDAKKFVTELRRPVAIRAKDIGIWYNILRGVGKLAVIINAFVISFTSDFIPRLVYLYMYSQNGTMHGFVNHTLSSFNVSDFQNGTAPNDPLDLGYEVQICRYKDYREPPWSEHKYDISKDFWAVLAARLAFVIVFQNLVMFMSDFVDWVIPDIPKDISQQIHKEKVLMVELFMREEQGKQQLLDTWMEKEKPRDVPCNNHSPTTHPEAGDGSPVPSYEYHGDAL
CRFR2-BP antag: antagonists of CRF-BP/CRF-R2 complex, primary screen, cell-based, HEK293, calcium dye fluorescence, uHTS | inhibition, % at 11.8 µM | 0.59% of 350,000 active | AID 588475, 2011 | CRF-induced calcium fluorescence;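 active = inhibition of the ligand-induced calcium signal above about 50% at the single tested concentration, limit read from the data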
ANO1 activ: TMEM16A chloride channel activators or potentiators, primary screen, cell-based, HTS; HEK293 TMEM16A/YFP-H148Q/I152L, iodide quench fluorescence; active compounds read low; Anoctamin-1 (Mus musculus), Q8BHY3; B-score at 10 µM; 0.3% of 340,000 active;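 active = fluorescence-ratio B-score plate-corrected deviation score at least 3 library SD below zero, with starting fluorescence score within 5 deviations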;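 also: channel opened by trigger with iodide after compound preincubation; score built on the fluorescence ratio of max minus min over baseline; more negative score means more quench and so TMEM16A activation or potentiation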
MPTP inh: mitochondrial permeability transition pore inhibitors, primary screen, biochemical, isolated mouse mitochondria, absorbance | AID 602449, 2012 | Ca2+ swelling absorbance, 30 min | 1.4% of 360,000 active | inhibition, % at 10 µM;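 active = inhibition of 50% or more, scaled per plate between neutral and stimulator controls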;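 also: 0% = DMSO wells given calcium and 100% = 1 mM EGTA wells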
GRIN3A LBD mod: binders of NR3A ligand-binding domain, primary screen, biophysical, differential scanning fluorimetry, uHTS; Glutamate receptor ionotropic, NMDA 3A (GRIN3A) ligand-binding domain; NR3A LBD differential scanning fluorimetry, Tm shift; 0% = protein alone, 100% = glycine-bound protein; Tm shift relative to glycine control, % at 25 µM; 2.5% of 340,000 active;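 active = melting temperature shift of at least 10% of the positive control shift, at one fixed dose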
CRFBP-R2 agonist: agonists of CRF-BP/CRF-R2 complex, primary screen, cell-based, HEK293, calcium dye fluorescence, uHTS; 0.46% of 350,000 active; activation, % at 13.2 µM; CRF-binding protein / CRF receptor 2 complex (human); calcium dye fluorescence (FLIPR); percent of saturating CRF peptide response;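 active = activation of at least 50%, plus an integration ratio under a set limit after plate pattern correction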;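 also: plate controls were neutral control wells without compound for no effect and CRF at EC100 for full effect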
MPTP counter: fluorescence retest of MPTP screen hits in isolated mitochondria, single concentration. shares compounds with MPTP inh. membrane potential, Rhodamine 123 fluorescence. inhibition, % at 10 µM. 78% of 5,000 active. AID 624504, 2012; in the data active = inhibition above about 22%;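 also: 0% = DMSO vehicle and 100% = positive control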
MPTP abs DR: mitochondrial permeability transition pore inhibitors, dose response, biochemical, absorbance, uHTS hits; shares compounds with MPTP inh; isolated mitochondria swelling; IC50, µM; 58% of 780 active; in the data active = IC50 below about 20 µM
MPTP counter DR: fluorescent counter-screen in isolated mitochondria, dose response, counter-screen for MPTP inhibitor project, biochemical, fluorescence, uHTS hits | shares compounds with MPTP inh | isolated mitochondria counterscreen, fluorescence read-out | IC50, µM | 49% of 780 active; in the data active = IC50 below about 80 µM
The depositor's hits bear a star; i = inactive; . = not tested or not shown; ! = repeats disagree.

SMILES	TMEM16A inh	CRFR2-BP antag	ANO1 activ	MPTP inh	GRIN3A LBD mod	CRFBP-R2 agonist	MPTP counter	others
O=C(NCc1ccncc1)c1ccc(-c2ccc(F)c(F)c2)c2ccoc12	.	.	.	91*	.	.	87*
CC(C)CC(=O)NC(c1ccccc1Cl)c1c(O)ccc2ccccc12 (stereo unspecified)	i	16	i	76*	-3	0	86*
COc1ccccc1/C=N/NC(=O)c1ccc(Cn2nc([N+](=O)[O-])cc2C)cc1	i	15	i	65*	-2	0	0	MPTP abs DR=>100;MPTP counter DR=>80
COc1ccc2nc(N3C(=O)/C(=C/c4ccc(Cl)cc4)NC3=S)sc2c1	.	32	i	95*	-7	1	3
Cc1ccc(S(=O)(=O)N2CCC(C(=O)Nc3ccncc3)CC2)cc1	i	-3	i	1	1	1	.
COC1CCCN(Cc2c(C(=O)N3CCN(C4CCCCC4)CC3)nc3ccccn23)C1 (stereo unspecified)	i	5	i	-1	1	2	.
Cn1c(SCC(=O)O)nnc1-c1cccc(NC(=O)c2cccc3ccccc23)c1	i	14	i	1	0	-3	.
Cc1ccc(C(=O)N/N=C(/CC(=O)c2cccs2)C(F)(F)F)cc1	i	80*	i	55*	-2	20	82*
O=C(Nc1ccc2c(c1)OCO2)c1ccc2sc([C@H]3C[C@H](O)[C@@H](CO)O3)nc2c1	.	.	.	-1	.	.	.
O=[N+]([O-])c1c(O)c(Cl)cc(Cl)c1Cl (tested in a mixture with another compound)	.	37	i	78*	-4	6	86*
CCCNC(=O)C1(C)CCCN(C(=O)c2cc(F)ccc2C)C1 (stereo unspecified)	.	.	.	0	.	.	.
CCOc1ccc(-c2nc(CCl)cs2)cc1	i	-8	i	2	-1	-1	.
O=C(Nc1ccc(Br)c(C(F)(F)F)c1)c1ccc(C(F)(F)F)cc1	i	-1	-13*	83*	24*	10	87*
O=C(O)c1ccc(S(=O)(=O)NN=Cc2c[nH]c3ccccc23)cc1	.	-5	.	2	.	0	.
COc1ccc(-c2noc(CCC(=O)NCCCN3CCC(Cc4ccccc4)CC3)n2)cc1	i	-14	.	63*	0	-1	42*
CN1CCN(c2ccc(CNS(=O)(=O)Cc3cccc(C(F)(F)F)c3)cc2)CC1	i	-13	i	84*	1	1	86*
Cc1ccc(S(=O)(=O)N(CC(=O)Nc2ccccc2C(=O)O)c2ccccc2C)cc1	i	19	i	0	-5	0	.
CCCc1cc(=O)oc2cc(C)cc(O)c12	i	20	i	78*	0	10	78*
O=C(NCc1ccco1)C1C(=O)Nc2ccccc2C(=O)N1C1CCCCC1 (stereo unspecified)	.	.	.	-1	.	.	.
CCC(NC(=S)NCc1ccc(F)cc1)c1ccc(C(C)C)cc1 (stereo unspecified)	i	-24	i	79*	10	5	91*
c1ccc(Sc2cccc3ccccc23)c(CNC2=NCCN2)c1	i	-13	i	101*	-3	-2	29*
Cn1nc(OC(=O)Nc2cccc(Cl)c2)cc1C(F)(F)F	i	7	i	88*	15*	-1	87*
NC1=NC[C@H](c2ccccc2)N1CCCCC1CCCCC1	i	-31	i	81*	-5	1	37*
O=[N+]([O-])c1ccc(Nc2ccccc2)c2nonc12	i	43	i	6	-5	13	.
CC(NCc1ccc(S(N)(=O)=O)cc1)C(=O)Nc1cc([N+](=O)[O-])ccc1Cl (stereo unspecified)	i	9	i	0	0	-13	.
SMILES	TMEM16A inh	CRFR2-BP antag	ANO1 activ	MPTP inh	GRIN3A LBD mod	CRFBP-R2 agonist	MPTP counter	others
CC1CCN(C(=O)COC(=O)CCC(=O)c2ccc(Cl)cc2)CC1	.	12	i	-2	4	-3	.
CCCCN(C(=O)CSc1nnnn1C)c1c(N)n(Cc2ccccc2)c(=O)[nH]c1=O	i	5	i	0	1	6	.
O=C(NCc1ccccc1)C1CCCN1C(=O)Nc1ccccc1[N+](=O)[O-] (stereo unspecified)	i	11	i	0	-2	-1	.
O=C(CN1CCN(CC(=O)Nc2ccc(Cl)cc2)CC1)Nc1ccc(F)cc1	i	21	i	1	0	-1	.
O=C(Nc1cccc([N+](=O)[O-])c1)c1ccc(CSc2ccccc2)cc1	i	15	i	78*	31*	-1	86*
Cc1ccc(-c2noc(CCC(=O)NCC3CCN(Cc4cccc(C)c4)CC3)n2)cc1	i	-1	i	67*	0	3	7	MPTP abs DR=8.8*;MPTP counter DR=24*
Cn1c(=O)c(/C=C/c2ccccc2)nc2ccccc21	i	30	i	-1	-1	14	.
COc1ccc(CNC(=O)CN2CCN(c3ccccc3O)CC2)cc1OC	i	6	.	0	0	0	.
O=C(Nc1ccc(Cl)cc1)Nc1nnc(CSc2ccc(Cl)cc2)s1	i	12	i	85*	27*	0	63*
COc1ccc(NC(=S)NC(NC(=O)c2cccc(C)c2)C(Cl)(Cl)Cl)c([N+](=O)[O-])c1 (stereo unspecified)	i	-15	i	71*	10*	23	64*
Cc1ccc(S(=O)(=O)NCc2ccc(C(=O)NC3CCC(O)CC3)cc2)cc1C (stereo unspecified)	.	11	i	0	0	-2	.
